Menin-MLL FL inh: menin-MLL binding inhibition, fluorescein peptide | AID 1766 | Fluorescence polarization, fluorescein-MLL peptide displacement from menin | FP activity change, % at 61.4 µM | 290,000 tested, under 10 active; active = well fitted curve in the direction sought with a large enough effect in the polarisation, not every such curve was filed as active; inconclusive = small, poorly fitted or top-dose-only effect, or effect the other way, or a change in a side signal; inactive = no such curve, though single readings can be large or run the other way; the % refers to the polarisation; note: % of control where 0% means no effect
CXXC DNA block: MLL CXXC-DNA interaction inhibition | 290,000 compounds, 0.037% hits | AID 2662 | MLL-CXXC / FITC-HOXA9 DNA fluorescence polarization | Potency, µM (series often up to 115 µM), without a hit: at the top dose activity change, negative = inhibition, usual class: inhibitors | Q03164; active = well fitted inhibition curve with a large enough effect in the polarisation, with a control signal flat, not every such curve was filed as active; inconclusive = small, poorly fitted or top-dose-only effect, or effect the other way, or a change in a side signal; inactive = no such curve, though single readings can be large or run the other way; the % refers to the polarisation; note: potency is the fitted concentration of half-maximal effect
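Fluorescence polarization: 7 uM MLL-CXXC (stock) preincubated 5 min with compounds, then 50 nM fluorescein-HOX-A9 DNA (stock) added; 30 min ambient. Buffer 50 mM Tris-HCl pH 7.5, 50 mM NaCl, 1 mM DTT, 0.05% BSA.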
Menin-MLL TR inh: inhibitors of human menin-MLL interaction, mutant MLL peptide | AID 1768 | 270,000 compounds, 0.23% hits | Menin + Texas Red MLL mutant peptide, fluorescence polarization | O00255 | Potency, µM (top dose mostly 61.6 µM), without a hit: at the top dose FP activity change, negative = inhibition, most hits filed as inhibitors; active = well fitted inhibition curve with a large enough effect in the polarisation, with a control signal flat, not every such curve was filed as active; inconclusive = small, poorly fitted or top-dose-only effect, or effect the other way, or a change in a side signal; inactive = no such curve, though single readings can be large or run the other way; the % refers to the polarisation; note: potency is the fitted concentration of half-maximal effect; % of control where 0% means no effect
aGal spleen mod: inhibitors or activators of human alpha-galactosidase in spleen homogenate | 240,000 compounds, 0.008% hits | human spleen homogenate, 4MU-alpha-Gal fluorescence, 40 min | Potency, µM (series often up to 80 µM), without a hit: at the top dose activity change, negative = inhibition, actives largely listed as inhibitors | P06280;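 note: potency is the fitted concentration of half-maximal effect; 0% = enzyme with vehicle and -100% = no enzyme basal signal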
Target sequence (P06280 32-429 limits assumed): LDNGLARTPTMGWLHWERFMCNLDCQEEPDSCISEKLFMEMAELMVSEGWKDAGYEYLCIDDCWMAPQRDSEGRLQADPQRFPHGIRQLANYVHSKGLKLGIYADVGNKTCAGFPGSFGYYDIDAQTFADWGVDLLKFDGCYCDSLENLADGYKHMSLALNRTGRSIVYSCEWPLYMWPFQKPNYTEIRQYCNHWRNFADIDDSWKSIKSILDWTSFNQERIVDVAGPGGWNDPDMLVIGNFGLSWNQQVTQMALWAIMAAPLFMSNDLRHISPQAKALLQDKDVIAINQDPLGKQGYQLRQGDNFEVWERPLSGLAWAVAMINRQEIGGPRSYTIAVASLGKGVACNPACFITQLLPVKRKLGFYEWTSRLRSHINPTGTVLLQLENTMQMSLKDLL
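Inhibition or activation of alpha-galactosidase in human spleen homogenate is scored by 4-MU fluorescence after 40 min at 37C, pH 5.0, with 1 mM substrate. AC50s come from concentration-response fitted to the Hill equation.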
a7 integrin act: integrin-mediated muscular dystrophy alleviation activation | alpha7betagal myoblasts, beta-gal FDG fluorescence, 48 h | AID 624291 | Potency, µM (series often up to 38.3 µM), for the others: at the highest dose activation, most hits filed as activators | 350,000 compounds, 0.064% hits;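 note: potency is the fitted concentration of half-maximal effect; 100% = response of the positive control SU9516; nearly all actives have a fitted effect of over 60% in size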
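alpha7betagal+/- myoblasts (passage 13, 250/well) treated 48 h at 37C with compounds at 1:260 dilution of DMSO stock. Lysed, then beta-galactosidase activity read as FDG fluorescence (ex 480/em 540) after 30 min, with pre-read for autofluorescence.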
GLA inh pH 4.5: inhibitors of human alpha-galactosidase A at pH 4.5; purified enzyme, 4-MU-alpha-Gal fluorescence, pH 4.5; AID 1467; P06280; activity change, negative = inhibition, % at 105 µM; 230,000 tested, under 10 active;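 note: 0% = full activity with enzyme and -100% = basal without enzyme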
Target sequence (P06280 whole entry, looked up): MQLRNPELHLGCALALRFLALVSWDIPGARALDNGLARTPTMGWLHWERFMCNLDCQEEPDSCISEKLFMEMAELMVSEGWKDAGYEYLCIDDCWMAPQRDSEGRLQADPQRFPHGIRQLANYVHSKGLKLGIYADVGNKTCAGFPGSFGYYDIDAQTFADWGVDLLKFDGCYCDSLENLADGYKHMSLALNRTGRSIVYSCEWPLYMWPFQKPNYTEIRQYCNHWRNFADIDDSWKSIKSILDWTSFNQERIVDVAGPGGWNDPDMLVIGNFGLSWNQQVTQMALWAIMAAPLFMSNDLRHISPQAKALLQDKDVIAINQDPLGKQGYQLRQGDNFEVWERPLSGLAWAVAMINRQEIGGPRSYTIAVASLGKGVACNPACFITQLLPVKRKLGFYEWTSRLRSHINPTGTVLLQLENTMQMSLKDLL
An asterisk follows results filed as active; ? = inconclusive; . = no result given; ! = not active in a repeat; [ ] = another dose, or the depositor's remark. This is one part of a sample in which hits are shown more often than they occur. Unless noted, calls come from the whole dose curve; as a rule, active = well fitted curve in the direction sought with a large enough effect; inconclusive = small, poorly fitted or top-dose-only effect, or another doubt; inactive = no such curve, though single readings can be large; an effect the other way counts as inactive or inconclusive.

SMILES | Menin-MLL FL inh | CXXC DNA block | Menin-MLL TR inh | aGal spleen mod | a7 integrin act | GLA inh pH 4.5
COCCCNC(=O)/C(C#N)=C/c1c(N2CCN(c3ccc(OC)cc3)CC2)nc2c(C)cccn2c1=O | -29.1 | 2.1% | 28.2µM* | . | -6.7% | .
COc1cc(CNCc2ccc(C(=O)O)cc2)ccc1OCc1ccc(F)cc1 | 6.3 | 14.3% | 22.4% | . | 4.47µM* | .
CCOc1ccccc1CNc1ccc(O)cc1 | -3.6 | -16.4% | 28.2µM* | 5.5% | -64.4% | -2.3
O=C(O)CCCNc1cc(N2CCN(C(=O)c3ccco3)CC2)c2noc3c2c1C(=O)c1ccccc1-3 | ? | ? | 15.8µM* | . | 17.5% | .
O=C(COC(=O)CCC1CCCC1)Nc1nc2c(F)c(F)c(F)cc2s1 | 10.1 | 1.4% | 25.1µM* | 5.2% | 0.6% | -1.1
Cc1nc(NC2CCCCC2)c2nc(-c3ccccc3)n(CCN3CCCCC3)c2n1 | 6.1 | . | ? | -2.4% | . | -19.7
O=C1/C(=C/c2cccs2)Cc2ccccc21 | 8.6 | 7.4% | 25.7% | -1.2% | -1.3% | -23.3
NC(=O)c1nsc(C(=O)N(c2ccccc2)C(C(=O)NCc2ccc(F)cc2)c2ccc(O)cc2)c1N (stereo unspecified) | -5.6 | 5.0% | ? | . | 2.24µM* | .
CC(=O)OC[C@H]1O[C@@H](O/N=C2/[C@H]3O[C@@H]3[C@@H](O)[C@H]3[C@H]2CCn2c(=O)n(-c4ccccc4)c(=O)n23)[C@H](OC(C)=O)[C@@H](OC(C)=O)[C@@H]1OC(C)=O | -3.3[11.7 µM] | . | -0.7%[11.7 µM] | 7.8%[17.5 µM] | . | .
COc1ccccc1N1CCN(CCCCN2C(=O)c3ccccc3C2=O)CC1 | ? | -28.6% | -24.1% | 10µM*! | . | 1.3
CS(=O)(=O)Cc1cccc(C(=O)NN(c2ccccc2)c2ccccc2)c1 | -6.5 | -5.3% | -0.3% | . | 12.6µM* | .
Nc1c(C(=O)O)ccc2c1C(=O)c1ccccc1C2=O | ? | ? | ? | 1.0% | -26.2% | -7.6
Cc1cccn2c(=O)c3cc(C(=O)NC4CCCCC4)n(C)c3nc12 | . | 0.8% | . | . | 14.1µM* | .
COCCCNC(=O)/C(C#N)=C/c1c(N2CCN(C)CC2)nc2c(C)cccn2c1=O | -10.3 | 4.6% | 15.1% | . | 5.9% | .
Cc1cc(F)ccc1OC1C=CC(c2ccc3c(c2)OCO3)OC1CO (stereo unspecified) | -0.1[11.7 µM] | . | -3.0%[11.7 µM] | -3.4%[17.5 µM] | . | .
COc1cc(/C=C2/C(=N)N3C(SC)=NSC3=NC2=O)ccc1OC(=O)c1ccco1 | ? | 39.4% | ? | . | 3.98µM* | .
COC(=O)C[C@H]1c2ccccc2C2=C(C[C@@H](C)[C@H]3C(=O)NC(=O)[C@@H]23)N1C(=O)OC | 0.0[11.7 µM] | . | 0.8%[11.7 µM] | 6.9%[17.5 µM] | . | -3.3
CCOc1cccc(CNc2ccc(O)cc2)c1OCc1ccc(Cl)cc1 | -1.3 | -0.8% | 31.6µM* | -15.8% | -36.2% | -5.0
COc1ccc(NS(=O)(=O)c2cccs2)cn1 | -9.0 | -3.1% | 6.0% | 4.5% | 2.8% | 0.2
C=CCn1c2ccccc2c2nnc(SCC(=O)NC(C(=O)OC)C(C)C)nc21 (stereo unspecified) | -0.7 | -4.8% | 14.2% | 39.8µM* | 10.9% | 4.4
O=c1[nH]c(C2CCCN(S(=O)(=O)c3ccccc3)C2)nc2c1nnn2Cc1cccc(Cl)c1 (stereo unspecified) | 1.3 | 6.2% | 15.3% | . | 3.98µM* | .
CCN1C(=O)[C@H]2[C@H]3[C@H](O)[C@H](O)C/C(=N/O[C@@H](C)c4cn([C@H]5COC[C@H]5O)nn4)[C@@H]3CC[C@@H]2C1=O | -0.9[11.7 µM] | . | 0.4%[11.7 µM] | -3.7%[17.5 µM] | . | .
COc1ccccc1CNc1cc(C)ccn1 | 4.0 | 8.1% | -1.0% | . | 2.51µM* | .
CC(=O)Nc1ccc(S(=O)(=O)Oc2ccc(/C=C3\SC(N)=NC3=O)cc2)cc1 | -1.0 | 2.0% | 14.1µM* | -7.1% | -11.9% | -12.0
O=C(NCCCn1ccnc1)/C(=C/c1cccs1)NC(=O)c1ccco1 | 3.1 | -3.3% | 0.5% | 1.3% | 8.91µM* | -1.3
SMILES | Menin-MLL FL inh | CXXC DNA block | Menin-MLL TR inh | aGal spleen mod | a7 integrin act | GLA inh pH 4.5
COc1ccc(-n2c(C)c(C(C)=O)c3cc(OC(C)=O)ccc32)cc1 | 0.2 | -1.4% | -23.0% | . | 10µM* | .
CO[C@H]1C[C@@H]2CC[C@@H](C)[C@@](O)(O2)C(=O)C(=O)N2CCCC[C@H]2C(=O)O[C@H]([C@H](C)C[C@@H]2CC[C@@H](OCCO)[C@H](OC)C2)CC(=O)[C@H](C)/C=C(\C)[C@@H](O)[C@@H](OC)C(=O)[C@H](C)C[C@H](C)/C=C/C=C/C=C/1C | 0.5 | 3.6% | -9.1% | . | . | .
O=C(Nc1nc2c(s1)CN(Cc1ccccc1)CC2)c1cccc(S(=O)(=O)N2CCc3ccccc32)c1 | ? | ? | 7.08µM* | 4.7% | -15.9% | -5.9
O=C(NCCc1ccccc1)C1CCC(=O)N1C1CCCC1 (stereo unspecified) | -4.4 | -3.8% | 38.5% | . | 10µM* | .
CO[C@H]1COC(=O)C/C=C\[C@H](C)[C@@H](OC)COC(=O)[C@H](C)COC(=O)C/C=C\[C@@H]1C | 0.5[11.7 µM] | . | 0.5%[11.7 µM] | -3.3%[17.5 µM] | . | .
CCOc1ccc2oc(C(=O)OCC(=O)NC(=O)NC)c(C)c2c1 | 7.5 | 0.6% | . | 0.4% | 7.08µM* | 2.6
Cc1csc(NC(=O)CSc2nnc(NC(=O)COc3ccc(Cl)cc3)s2)n1 | 18.1 | 13.2% | 25.1µM* | 3.6% | 10.4% | -2.8
CN(C)c1ncc2nc(-c3ccccc3)c(=O)n(CCC#N)c2n1 | ? | . | 28.2µM* | 22.0% | . | .
Cc1cc(C)cc(-c2cc3c(c(-c4c(O)c(-c5cc(C)cc(C)c5)cc5c4CCCC5)c2O)CCCC3)c1 | 1.3 | . | ? | -2.1% | . | 0.6
Cc1cccc(OCc2nc(C#N)c(N3CCCC3)o2)c1 | 1.6 | -6.6% | . | -0.4% | 3.55µM* | -8.9
CN1C(=O)C(=O)/C(=C(/O)c2ccc(Br)cc2)C1c1ccc(Cl)cc1 (stereo unspecified) | -2.2 | -2.9% | 18.0% | . | -22.3% | .
COc1ccc2c(c1)c(C(C)=O)c(C)n2-c1ccc(C(C)=O)cc1 | 3.3 | 0.7% | ? | . | 0.5% | .
COc1ccc(/C=C(\NC(=O)c2ccc(C)cc2)C(=O)Nc2ccc(C(=O)O)cc2)cc1 | -4.6 | 1.0% | 38.5% | . | 11.2µM* | .
COc1ccc(/C=C(\NC(=O)c2ccc(OC)cc2)C(=O)Nc2ccc(C(=O)O)cc2)cc1 | -0.9 | -6.7% | -1.1% | . | 13.5% | .
CCc1ccc(CNc2ccc(O)cc2)cc1 | -1.9 | 3.0% | 35.5µM* | -10.9% | -59.2% | 3.6
CC1(C)Cc2c(cnn2-c2cccc(F)c2)C(NC(=O)CCc2cnccn2)C1 (stereo unspecified) | 7.2 | 34.9% | -26.7% | . | 3.16µM* | .
O=C(c1ccccc1)N1N=C(c2ccccc2O)CC1c1ccccc1 (stereo unspecified) | 3.0 | ? | 28.2µM* | . | 3.1% | .
Cc1ccc2cc(N)ccc2n1 | -7.3 | -8.6% | 2.3% | 1.8% | 18.7% | -0.4
CCCCCC(CC)COC(=O)CC(C(=O)OCC(CC)CCCC)S(=O)(=O)O (stereo unspecified) | -1.0 | . | -10.7% | . | . | .

High-throughput results as filed in PubChem.
